# Values without a mark were called inactive.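 Rule for the calls: active = AUC reduced over 20% with Padj below 0.05 in at least 2 of 3 replicates; inactive = otherwise.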
# What was measured:
# Assay in all cases: growth AUC relative to DMSO control (median of replicates) (fraction); higher = more growth (less inhibition), active = hit call of the paper
# Conditions in all cases: 20 µM; 24 h
# Coprococcus comes = tested on: Coprococcus comes
# Method in brief: (§1)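 Gut bacterial monocultures were grown anaerobically at 37 °C in mGAM from a starting OD600 of 0.05 with 20 µM compound (1% DMSO), in round-bottom 96-well plates under pierced gas-permeable seals, and OD600 was read hourly for 24 h. With the minimum OD set to 0, area under the growth curve was normalised to the plate median of solvent-only wells, or to row and column medians on the industrial chemical plate. Each value is the median of three biological replicates grown on separate days.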
# Escherichia coli ED1a = tested on: Escherichia coli ED1a
# Method in brief: as §1
# Escherichia coli IAI1 = tested on: Escherichia coli IAI1
# Method in brief: as §1
# Eubacterium rectale = tested on: Eubacterium rectale
# Method in brief: as §1
# [1] = tested on: Fusobacterium nucleatum subsp. animalis
# Method in brief: as §1
# Lactobacillus gasseri = tested on: Lactobacillus gasseri
# Method in brief: as §1
# Lactobacillus paracasei = tested on: Lactobacillus paracasei
# Method in brief: as §1
# Odoribacter splanchnicus = tested on: Odoribacter splanchnicus
# Method in brief: as §1
# [2] = tested on: Parabacteroides distasonis
# Method in brief: as §1
# Parabacteroides merdae = tested on: Parabacteroides merdae
# Method in brief: as §1
# Roseburia intestinalis = tested on: Roseburia intestinalis
# Method in brief: as §1
# Streptococcus salivarius = tested on: Streptococcus salivarius
# Method in brief: as §1
SMILES,growth AUC (Coprococcus comes),growth AUC (Escherichia coli ED1a),growth AUC (Escherichia coli IAI1),growth AUC (Eubacterium rectale),growth AUC [1],growth AUC (Lactobacillus gasseri),growth AUC (Lactobacillus paracasei),growth AUC (Odoribacter splanchnicus),growth AUC [2],growth AUC (Parabacteroides merdae),growth AUC (Roseburia intestinalis),growth AUC (Streptococcus salivarius)
Cc1ccc(NC(=O)N(C)C)cc1Cl,0.996,0.985,0.982,0.965,0.916,1.12,0.954,1.02,1.05,0.972,1.02,1.02
O=c1c2cc(F)ccc2nc(-n2cncn2)n1-c1ccc(Cl)cc1Cl,0.999,0.987,0.99,0.963,0.976,1.05,0.634,0.977,1.02,0.93,0.975,1.02
CC(C)C(C(=O)OC(C#N)c1cccc(Oc2ccccc2)c1)c1ccc(Cl)cc1 (stereo not given),1,1.01,0.963,0.901,1.02,0.9,1.11,0.893,1.01,0.974,0.929,0.988
O=P(Oc1ccccc1)(Oc1ccccc1)Oc1ccccc1,0.937,1,0.993,0.977,0.828,0.943,0.958,1.01,0.594 (active),0.842,0.937,0.957
COC(=O)NS(=O)(=O)c1ccc(N)cc1,1.01,0.972,0.975,1.28,0.939,0.848,0.903,1.1,1.08,0.774 (active),0.929,0.893
ClC1=C(Cl)[C@]2(Cl)C3CC=CC3[C@@]1(Cl)C2(Cl)Cl (stereo not given in full),0.942,0.99,1.01,0.951,0.846,0.989,1.03,0.987,1.04,0.984,1,1
ClC1(Cl)C2(Cl)C3(Cl)C4(Cl)C(Cl)(Cl)C5(Cl)C3(Cl)C1(Cl)C5(Cl)C24Cl (stereo not given),0.986,1.03,0.989,0.98,0.997,0.939,0.897,0.982,1.03,0.966,0.958,0.922
Cc1cc(Cl)ccc1OC(C)C(=O)O (stereo not given),0.984,1.01,1.02,0.978,0.945,1.12,0.945,0.942,0.966,1.02,1.03,1.01
CC(COc1ccc(Oc2ccccc2)cc1)Oc1ccccn1 (stereo not given),0.962,0.999,0.968,1.04,0.97,0.989,0.939,1.03,0.979,0.929,0.94,1.01
CP(=O)(O)CC(=O)O,0.991,0.984,1,1.07,0.945,1.02,0.871,0.978,0.979,0.982,1.09,0.998
CCOC(=O)C(C)OC(=O)c1cc(Oc2ccc(C(F)(F)F)cc2Cl)ccc1[N+](=O)[O-] (stereo not given),0.933,1.01,0.964,1.01,0.999,0.86,0.973,0.891,0.789 (active),0.885,0.78 (active),0.903
CC1(C)C(C=C(Cl)Cl)C1C(=O)OC(C#N)c1cccc(Oc2ccccc2)c1 (stereo not given),0.945,1.01,0.98,1.05,1.05,0.776,0.951,1.07,0.98,1.02,0.871,0.937
ClC1=C(Cl)C2(Cl)C3C4C=CC(C4)C3C1(Cl)C2(Cl)Cl (stereo not given),1.02,0.996,1.02,0.986,1,0.955,0.997,1.05,1.05,1.02,0.987,0.995
O=C(Nc1ccc(F)cc1F)c1cccnc1Oc1cccc(C(F)(F)F)c1,0.999,0.968,0.965,1.06,0.939,0.891,1.05,1.06,0.962,0.971,0.933,0.958
CN(C)C(=S)SSC(=S)N(C)C,0.833,0.973,0.973,0.83,1.09,0.875,1.02,0.0343 (active),0.928,0.852,0.822,0.956
CCc1nn(C)c(C(=O)NCc2ccc(C(C)(C)C)cc2)c1Cl,0.954,0.974,0.967,1.01,0.984,0.913,1.06,0.956,0.991,0.918,0.96,0.906
CCSCc1ccccc1OC(=O)NC,0.959,0.971,0.98,0.933,0.973,1.13,1.01,1.03,1.06,1.01,1.01,1.02
Clc1ccccc1Cl,1.02,0.971,0.994,0.972,0.975,0.948,1.02,0.95,0.996,1.01,0.968,1.07
O=C(O)CNCP(=O)(O)O,1,1,1,1.01,1.08,1.04,0.949,1.08,1.01,1.04,0.966,1.03
CC1(C)[C@H](C=C(Cl)Cl)[C@H]1C(=O)OCc1c(F)c(F)cc(F)c1F,1,1.01,1.03,0.957,1.04,1.02,0.947,1.02,0.999,0.989,0.946,1.02
Nc1ccc(Cc2ccc(N)c(Cl)c2)cc1Cl,1,1.01,1.01,1.01,0.997,1.04,1.07,1.11,1.08,1,1.1,1.09
CCOP(=S)(OCC)SCS(=O)CC (stereo not given),1.03,0.996,1.01,0.995,1.04,0.95,0.95,1.06,1.09,0.998,0.995,0.976
O=[N+]([O-])/N=C1\NCCN1Cc1ccc(Cl)nc1,0.975,1.02,1,1.06,1.06,0.862,0.951,1.09,1.02,1.07,0.955,0.97
CNC(=O)Oc1cccc2c1OC(C)(C)C2=O,1.05,1.03,1.02,1.04,1.15,0.878,1.04,1.02,0.955,0.99,0.994,0.924
COC(=O)c1ccccc1CS(=O)(=O)NC(=O)Nc1nc(OC)cc(OC)n1,1.02,0.974,0.978,0.998,0.999,0.996,1,1.02,0.998,1,0.964,1.01

# — the supplement of paper PMC12669032
